# The entries come from a sample that favours hits as a whole.
# SF1 inhibitor: inhibitors of human nuclear receptor SF-1. Q13285. CHO-K1 Gal4-SF-1 LBD luciferase reporter. inhibition, % at 10 µM. 65,000 compounds, 0.55% hits;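 active = inhibition above the mean inhibition of all tested compounds plus 3 SD, cut at about 48% in these data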
# Target sequence (Q13285 whole entry, looked up, the tested form may be a part): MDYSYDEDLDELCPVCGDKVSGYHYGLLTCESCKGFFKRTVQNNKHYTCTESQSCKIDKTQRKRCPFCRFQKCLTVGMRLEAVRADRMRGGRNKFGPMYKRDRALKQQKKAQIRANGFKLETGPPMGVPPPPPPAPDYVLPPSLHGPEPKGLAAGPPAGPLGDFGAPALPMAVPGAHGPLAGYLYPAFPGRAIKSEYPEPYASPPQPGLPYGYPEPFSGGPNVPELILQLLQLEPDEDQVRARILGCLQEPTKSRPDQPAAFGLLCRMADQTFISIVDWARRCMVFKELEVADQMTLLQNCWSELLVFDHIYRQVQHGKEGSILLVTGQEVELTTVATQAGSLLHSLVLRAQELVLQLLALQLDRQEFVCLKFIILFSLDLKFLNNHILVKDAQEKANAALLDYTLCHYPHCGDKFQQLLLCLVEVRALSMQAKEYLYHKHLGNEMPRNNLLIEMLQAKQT
# Numbers stand for hits; i = inactive.
SMILES,SF1 inhibitor
COC(=O)C(C)Sc1nc2c(cnn2-c2ccccc2)c(=O)[nH]1 (configuration not stated),i
CS(=O)(=O)c1ccc2nc(NC(=O)c3ccco3)sc2c1,i
Clc1ccc(-c2nc(-c3ccccn3)no2)cc1Cl,51
COC(=O)C(Cc1ccc(O)cc1)NC(=O)c1ccccc1OC (configuration not stated),i
O=C(CSc1ccccn1)N1CCN(c2ccccc2)CC1,i
CNC(=O)NC(=O)COC(=O)CCCOc1ccc(OC)cc1,i
CC(=O)N1CCN(c2ccc(Oc3nnnn3-c3ccccc3)cc2)CC1,i
CCc1ccc(C(=O)NCc2cccs2)s1,i
COC(=O)Cc1[nH]nc2c1C(c1cccc(OC)c1OC)C(C#N)=C(N)O2 (configuration not stated),i
COc1ccc(C(=O)N2c3cc4c(cc3C(C)=CC2(C)C)OCO4)cc1,i
CCOC(=O)c1cnc(-n2nc(C)cc2C)nc1NCc1ccc2c(c1)OCO2,i
Cc1ccc2cc(CCNC(=O)c3ccco3)c(=O)[nH]c2c1C,i
CC(C)(C)NC(=O)CSc1nnc(Cc2ccc3c(c2)OCO3)n1C1CCCCC1,i
CCOc1ccc(Nc2cc(C)nc(-n3nc(C)cc3C)n2)cc1,65
COc1cccc(-c2cc(C(=O)NCCN3CCOCC3)no2)c1,i
COc1ccc(-n2nnnc2SCC(=O)c2cc3ccccc3o2)cc1,i
c1ccc(-n2nnc3c(N4CCOCC4)ncnc32)cc1,52
CCc1ccccc1NC(=O)CSc1nnc([C@@H]2CCCN2C(=O)OC(C)(C)C)o1,i
COc1nc(OC)nc(N2CCC(C(=O)NCC3CCCCC3)CC2)n1,i
O=C(CCN1CCN(c2ccccc2)CC1)Nc1nccs1,i
c1csc(CNc2ncnc3sccc23)c1,51
Cc1cccc(Cn2c(N3CCCCC3C)nc3c2c(=O)[nH]c(=O)n3C)c1 (configuration not stated),i
CCOC(=O)c1cnc2c(-c3ccccc3)cnn2c1N,i
O=C1C/C(=C/NCc2ccccc2)C(=O)N1,i
O=C(COc1ccc(-c2nnco2)cc1)NC1CCCc2ccccc21 (configuration not stated),i
SMILES,SF1 inhibitor
c1ccc2c(c1)CCN(c1ncnc3c1[nH]c1ccccc13)C2,86
CN(c1ccccc1)S(=O)(=O)c1ccc(C(=O)Nc2nnc(-c3ccc(F)cc3)o2)cc1,i
CSc1nc(-c2ccccc2)nc2[nH]ccc(=O)c12,i
Cn1c(=O)c2nc(-c3ccc(Cl)cc3Cl)oc2c2ccccc21,i
Cc1nc(CNS(=O)(=O)c2ccc3ccccc3c2)cs1,i
CS(=O)(=O)N1CCC(C(=O)NCc2ccco2)CC1,i
O=c1[nH]c2c(s1)C=Nc1ccccc1N2,i
O=C(Nc1ccc2c(c1)OCO2)c1ccc(COc2ccc3c(c2)CCC3)o1,i
CCC(OC(=O)CCc1nc2ccccc2[nH]c1=O)C(=O)c1ccccc1 (configuration not stated),i
O=S(=O)(C/C(=C/CO)S(=O)(=O)c1ccccc1)c1ccccc1,96
CCCc1ccc(-c2ccc(F)c(N)c2)nc1,60
COc1cccc(-c2nnc(SCC(=O)N3CCCC3=O)n2-c2ccccc2)c1,i
c1ccc(N2CCN(c3nc4cc5c(cc4s3)OCO5)CC2)cc1,i
CCSc1nnc(Nc2ccccc2)s1,i
O=C1CC(CCC(=O)NC2CC2)c2ccccc2N1 (configuration not stated),i
COc1cccc(N2CCN(c3ncnc4c3[nH]c3ccc(F)cc34)CC2C)c1 (configuration not stated),96
COc1ccc(C)cc1NC(=O)NC1CCN(Cc2ccccc2)CC1,i
CC(C)(Oc1ccc(Cl)cc1)C(=O)NCc1ccco1,i
CNS(=O)(=O)c1cccc(C(=O)OCC(=O)Nc2ccccc2OC(F)F)c1,i
COc1ccc(-n2ncc3c(N(C)C4CCCCC4)ncnc32)cc1,74
O=C(c1ccco1)N1CCN(C(c2ccccn2)c2nnnn2C2CCCC2)CC1 (configuration not stated),i
CCCCC1CCC(c2nc(-c3ccccn3)no2)CC1 (configuration not stated),i
O=C(Nc1nc2cc3c(cc2s1)OCO3)C1=COCCO1,62
O=C(c1ccccc1F)N1CCN(S(=O)(=O)c2ccc(S(=O)(=O)N3CCCCC3)cc2)CC1,i
O=C(Oc1ccc(OC(=O)c2ccncc2)cc1)c1ccncc1,i
SMILES,SF1 inhibitor
CC(C)CCn1c(CN2CCN(c3cccc(Cl)c3)CC2)nc2c1c(=O)n(C)c(=O)n2C,i
N#C/C(C(=O)c1ccccc1)=C1/CCCCCN1,i
COc1ccc(CNc2ccc3c(c2)nc(C)n3C)cc1,i
O=S(=O)(NCc1cn2ccsc2n1)c1ccc(Oc2ccccc2)cc1,52
Cn1c(NC(=O)c2ccccc2F)cc(=O)n(C)c1=O,i
O=S(=O)(c1ccc2c(c1)C(=NO)c1cc(S(=O)(=O)N3CCCCC3)ccc1-2)N1CCCCC1,96
O=C(CSc1nnc(Cc2cc(=O)[nH]c(=O)[nH]2)n1-c1ccc(F)cc1)N1CCCCC1,i
Cc1cc(-c2ccccc2)nc(N2CCC(C(=O)NC(C)C)CC2)n1,i
Cn1cccc1C(=O)NC(=O)CSc1nc2ccccc2s1,i
COc1ccc(C(NC(C)=O)c2ccc3cccnc3c2O)c(OC)c1 (configuration not stated),82
CC1CCCCC1NS(=O)(=O)c1ccc(S(=O)(=O)NCc2ccncc2)cc1 (configuration not stated),70
Cc1ccccc1-c1nnc(-c2ccc(Br)cc2)o1,i
CC(=O)c1c(NCCc2ccccc2)cc(C)oc1=O,i
C=CCNc1sc(C(=O)c2cccs2)c(N)c1C#N,i
NC(=O)CS(=O)(=O)c1nc2ccccc2n1Cc1ccccc1F,i
CN(C)C=Nc1ncc2c([nH]c3ccccc32)c1C#N,i
Nc1ncnc2c1ncn2C1CCC(CO)C(O)C1 (configuration not stated),i
O=S(=O)(NC1CCCCC1)c1cccc(-c2nnc(-c3ccccc3)o2)c1,i
O=S1(=O)C=C(Sc2nc3ccccc3s2)c2ccccc21,93
CCN(CC)C(=O)c1cc(-c2ccc(Br)cc2)on1,i
COc1cc(C2C(C#N)=C(N)Oc3cc(C)n(CC4CCCO4)c(=O)c32)cc2c1OCO2 (configuration not stated),i
CC(=O)CC1OC(=O)C(Br)=C1NCc1ccccc1 (configuration not stated),79
O=C(CSc1n[nH]c(-c2ccncc2)n1)NC1CCS(=O)(=O)C1 (configuration not stated),i
O=S(=O)(/C=C/c1ccccc1)n1cnc2ccccc21,i
CCCCN1CC(C(=O)NC2CCCCC2)CC1=O (configuration not stated),i
SMILES,SF1 inhibitor
O=C(NCc1nnc(SCC(=O)N2CCC(Cc3ccccc3)CC2)o1)c1ccccc1F,i
CC1C(O)=C(c2nc3ccccc3[nH]2)C(=N)N1c1ccccc1 (configuration not stated),i
Cn1c(-c2ccc(Br)o2)nc2ccccc21,i
Cn1c(CSc2nc3ccccc3s2)nc2ccccc21,i
c1ccc(OCCOc2ncnc3sccc23)cc1,i
CC1CCCCN1CCNC(=O)CN1C(=O)COc2ccccc21 (configuration not stated),i
Cn1c(-c2ccc3ccccc3n2)nc2cnccc21,i
C=CCOC(=O)c1sc(NC(=O)c2ccco2)nc1C,i
CS(=O)(=O)N1CCN(c2nc(-c3ccc(F)cc3)cs2)CC1,i
O=C(NC1CC1)C1CC(=O)N(C2CCCCC2)C1 (configuration not stated),i
CC1CCc2nc(NC(=O)c3ccco3)sc2C1 (configuration not stated),64
